PubChem BioAssay (NCI)
About 83,000 compounds went through this panel and 20% of them were active in at least one assay; those are over-represented in the sample as a whole.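 Negative percent growth values reflect cell death: -40 means 40% of the cells present at the start died, and -100 means all died.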 Values without a mark were called inactive. Active and inactive are the calls of the source. Rule for the calls: active = growth percent below 10; inactive = the rest.

Assays:
Experiment in all cases: NCI-60 one-dose screen, 48 h (100 = growth as untreated, 0 = no growth, -100 = all killed)
Settings in all cases: 10 µM unless noted
SK-MEL-2 melanoma = system: SK-MEL-2 melanoma
EKVX NSCLC = system: EKVX NSCLC
SN12C renal = system: SN12C renal
UO-31 renal = system: UO-31 renal
TK-10 renal = system: TK-10 renal
ACHN renal = system: ACHN renal
CAKI-1 renal = system: CAKI-1 renal
A498 renal = system: A498 renal
CCRF-CEM leukemia = system: CCRF-CEM leukemia
RPMI-8226 leukemia = system: RPMI-8226 leukemia
OVCAR-8 ovarian = system: OVCAR-8 ovarian
OVCAR-5 ovarian = system: OVCAR-5 ovarian
OVCAR-4 ovarian = system: OVCAR-4 ovarian
SK-OV-3 ovarian = system: SK-OV-3 ovarian
IGROV1 ovarian = system: IGROV1 ovarian
OVCAR-3 ovarian = system: OVCAR-3 ovarian
HS 578T breast = system: HS 578T breast
NCI/ADR-RES ovarian = system: NCI/ADR-RES ovarian
SR leukemia = system: SR leukemia

| SMILES | growth (SK-MEL-2 melanoma) | growth (EKVX NSCLC) | growth (SN12C renal) | growth (UO-31 renal) | growth (TK-10 renal) | growth (ACHN renal) | growth (CAKI-1 renal) | growth (A498 renal) | growth (CCRF-CEM leukemia) | growth (RPMI-8226 leukemia) | growth (OVCAR-8 ovarian) | growth (OVCAR-5 ovarian) | growth (OVCAR-4 ovarian) | growth (SK-OV-3 ovarian) | growth (IGROV1 ovarian) | growth (OVCAR-3 ovarian) | growth (HS 578T breast) | growth (NCI/ADR-RES ovarian) | growth (SR leukemia) |
| --- | --- | --- | --- | --- | --- | --- | --- | --- | --- | --- | --- | --- | --- | --- | --- | --- | --- | --- | --- |
| CN(CCN(C)c1ccc(C(=N)N)cc1)c1ccc(C(=N)N)cc1 | 94.4% | 94.4% | 74.3% | 79.8% | 115% | 105% | 68.6% | 71.4% | -72% (active) | 46.8% | 107% | 90.9% | 98% | 140% | 26% | 87.9% | 108% | 104% | – |
| COc1ccc(-c2cnc3c(-c4cccc5ncccc45)cnn3c2)cc1 | 76.1% | 80% | 37.8% | 55.4% | 61.7% | 7.66% (active) | 32.2% | 16.1% | 98.4% | 68.1% | 26.8% | 82.1% | – | 24.4% | 45.1% | 57.7% | 25.4% | 45.4% | – |
| COc1cc(C(=O)Nc2cc3c(cc2Oc2cc(C)cc(C)c2)C(=O)N(C)[C@@H](CC(=O)N(C)O)C(=O)N3)c(Br)c(OC)c1OC | -55.3% (active) | -18.8% (active) | -27.7% (active) | -32.4% (active) | -12.2% (active) | -30% (active) | -5.8% (active) | -56.7% (active) | 2.91% (active) | -26.2% (active) | 0.573% (active) | -18.6% (active) | -33.3% (active) | -0.559% (active) | -22.5% (active) | -35.5% (active) | -18.1% (active) | 17.9% | – |
| O=C(/C=C/c1c(-c2ccc(Cl)cc2)nn(-c2ccccc2)c1C(F)(F)F)c1ccc(Cl)cc1 | 89% | 94.8% | 88.1% | 74.1% | 118% | 90.7% | 90% | 87.6% | 85.6% | – | 77.8% | 102% | 89% | 82.7% | 102% | 95.3% | 92.2% | 97.4% | – |
| NS(=O)(=O)c1ccc(CCN2C(=O)C=CC2=O)cc1 | 98.2% | 102% | 110% | 84.5% | 89.7% | 102% | 94.8% | 106% | 99% | – | 104% | 106% | 97.7% | 110% | 104% | – | 108% | 99.6% | 91.6% |
| CCN1C(=O)N(CC)C2Nn3c(s/c(=C\c4ccc(OC)cc4)c3=O)=NC21 (configuration not stated) | 51.9% | 82.2% | 62.6% | 48.6% | 11.2% | 42.7% | 31.9% | -2.46% (active) | 53.2% | 69.8% | 67.3% | 83.9% | 63.7% | 62.7% | – | – | 43.6% | 44.2% | – |
| Oc1ccc(OCCOc2ccc(O)cc2)cc1 | 81.8% | 75.4% | 59.6% | 4.76% (active) | 87.9% | 6.65% (active) | 11.4% | 100% | 58.8% | 66.9% | 42.4% | 69.4% | – | 95.1% | 71.4% | 70.2% | 109% | 24.3% | 45.7% |
| Cn1cc(-c2nc(-c3c[nH]c4c(Cl)nccc34)cs2)c2cc(Br)ccc21 | 87.6% | 74.1% | 88.9% | 84.5% | 86.3% | 76.5% | 92.4% | 72.3% | 74.4% | 78.6% | 80.2% | 97.6% | 90.5% | 95.6% | 102% | 111% | 85.6% | 97.6% | – |
| N#CC1=C(N)Oc2c(cnn2-c2ccc([N+](=O)[O-])cc2[N+](=O)[O-])C1c1ccccc1 (configuration not stated) | 110% | 90.6% | 101% | 79.9% | 99.4% | 103% | 90.6% | 50.7% | 79.7% | 92.5% | 101% | 99.1% | 109% | 112% | 100% | – | 89% | 101% | 98.2% |
| C[C@@H](Nc1ncnc2ccc(-c3cnc(N)nc3)cc12)c1ccc(F)cc1 | 101% | 36.7% | 33.9% | 35.1% | 21.4% | 41.5% | 40.6% | -13.5% (active) | 95.3% | 83.6% | 78.1% | 44.6% | – | 103% | – | 69.2% | 69.2% | 86% | 85.3% |
| CCCCN1C=CCN(CCCC)C1 | 24.4% | 47.5% | 34.8% | 74.6% | 56.8% | 98.1% | 86% | 78.4% | 87.2% | 37.9% | 44.2% | 82.7% | 42.6% | 84.2% | 46.4% | 13.1% | 88.9% | 108% | – |
| CC(C)c1ccc(Nc2ccc3c(OCCCN4CCN(C)CC4)cccc3n2)cc1 | 105% | 80.7% | 91.3% | 71.5% | 91% | 80.4% | 64.4% | 77.8% | 30% | 2.88% (active) | 88.7% | 81.2% | 74.2% | 99.9% | 83.1% | 79.4% | 77% | 82% | – |
| Cn1cc(-c2nc(-c3c[nH]c4c(Cl)nccc34)cs2)c2cc(F)ccc21 | 95.6% | 94.2% | 98.6% | 103% | 95% | 114% | 99.2% | 83.2% | 97.8% | 90.1% | 89.6% | 119% | 88% | 100% | 117% | 114% | 113% | 111% | – |
| O=[N+]([O-])c1ccc(N=Nc2cc(S(=O)(=O)O)c3cccc(S(=O)(=O)O)c3c2O)cc1 | 106% | 82.7% | 104% | 66.1% | 127% | 107% | 57.4% | 124% | 119% | 104% | 108% | 113% | 114% | 102% | 72.8% | 121% | 130% | 104% | – |
| O=C1CC(=O)OC(c2ccc([N+](=O)[O-])cc2)O1 | -40.2% (active) | 47.8% | -37.6% (active) | -88.2% (active) | -15.5% (active) | -76.2% (active) | -45.7% (active) | 104% | 15.3% | 14.1% | 11.6% | -3.68% (active) | 24.6% | 89.6% | -59.6% (active) | -60.6% (active) | 13.1% | -44.3% (active) | – |
| Cc1cc2cc3ccc(N(C)C)cc3nc2cc1N | -20.2% (active) | -7.41% (active) | -26% (active) | 19.1% | 9.89% (active) | 0.143% (active) | 30.5% | -2.05% (active) | 5.51% (active) | -19.1% (active) | -2.19% (active) | 3.07% (active) | -11.9% (active) | -8.06% (active) | – | -24.7% (active) | -32.5% (active) | 42.4% | -2.93% (active) |
